Source: PubChem BioAssay (EPA / NIEHS)
Activity calls are given as the source filed them. The calls were made as follows: active = hit-call score of the fitted dose curve at least 0.9, where 1 is the maximum; inactive = score below 0.9.

These compounds were tested on Tumor necrosis factor receptor superfamily member 6 (Homo sapiens) (UniProt P25445) (assay: LTEA_HepaRG_FAS: Life Technologies and Expression Analysis (LTEA) Assay for Fas cell surface death receptor (FAS) using HepaRG (AID 2283447)). Details: mRNA level, 48 h; actives raise or lower the signal.
Procedure, shortened: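 Differentiated HepaRG cells in serum-free induction medium were exposed 48 h to 8 half-log concentrations up to 100 uM in 0.5% DMSO, in duplicate. FAS mRNA was measured by qRT-PCR normalised to ACTB, GAPDH and POLR2A; bidirectional fit versus DMSO.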

Compound	outcome	AC50
CC(C)N(C(=O)SCC(Cl)=C(Cl)Cl)C(C)C	inactive	
CCOP(=S)(Oc1cnc(C(C)(C)C)nc1)OC(C)C (stereo not given)	inactive	
C#CCC1=C(C)C(OC(=O)C2C(C=C(C)C)C2(C)C)CC1=O (stereo not given)	inactive	
CCCSP(=O)(OCC)SCCC	inactive	
C[Si](Cn1cncn1)(c1ccc(F)cc1)c1ccc(F)cc1	inactive	
CNC(=O)ON=C(C)SC	inactive	
CNc1cnn(-c2cccc(C(F)(F)F)c2)c(=O)c1Cl	inactive	
CCCCSP(=O)(SCCCC)SCCCC	inactive	
CCOC(=O)CC(SP(=O)(OC)OC)C(=O)OCC (stereo not given)	inactive	
CCCCOC(=O)[C@@H](C)Oc1ccc(Oc2ccc(C#N)cc2F)cc1	inactive	
CCCSP(=O)(OCC)Oc1ccc(Br)cc1Cl (stereo not given)	inactive	
CON=C(C(=O)OC)c1ccccc1CON=C(C)c1cccc(C(F)(F)F)c1	inactive	
CCC(CC)Nc1c([N+](=O)[O-])cc(C)c(C)c1[N+](=O)[O-]	inactive	
CSc1nc(NC(C)C)nc(NC(C)C)n1	inactive	
CNC(=O)ON=C(SC)C(=O)N(C)C	inactive	
CCNc1nc(Cl)nc(NC(C)(C)C#N)n1	inactive	
O=c1ccc(=O)[nH][nH]1	inactive	
S=C1NCCN1	inactive	

Compound	outcome	AC50
CC(COc1ccc(Oc2ccccc2)cc1)Oc1ccccn1 (stereo not given)	inactive	
CCOP(=S)(OCC)OC(Cl)C(Cl)(Cl)Cl (stereo not given)	inactive	
COc1cccc(C(=O)NN(C(=O)c2cc(C)cc(C)c2)C(C)(C)C)c1C	inactive	
CCc1cccc(C)c1N(C(=O)CCl)C(C)COC (stereo not given)	inactive	
CN(C)C(=O)Nc1cccc(C(F)(F)F)c1	inactive	
CCCCN(CC)c1c([N+](=O)[O-])cc(C(F)(F)F)cc1[N+](=O)[O-]	inactive	
CCOP(=S)(OCC)Oc1ccc([N+](=O)[O-])cc1	inactive	
C=C(C)[C@H]1Cc2c(ccc3c2O[C@@H]2COc4cc(OC)c(OC)cc4[C@@H]2C3=O)O1		13.1 µM (active)
CCOP(=O)(NC(C)C)Oc1ccc(SC)c(C)c1 (stereo not given)	inactive	
COc1ccc(C(=CC(=O)N2CCOCC2)c2ccc(Cl)cc2)cc1OC	inactive	
CC1(C(=O)Nc2ccc(O)c(Cl)c2Cl)CCCCC1	inactive	
C[N+]1(C)CCCCC1	inactive	
CN(C)NC(=O)CCC(=O)O	inactive	
CN(C)[C@@H]1C(=O)C(C(N)=O)=C(O)[C@@]2(O)C(=O)C3=C(O)c4c(O)cccc4[C@@](C)(O)[C@H]3[C@H](O)[C@@H]12	inactive	
Cc1ccn2nc(S(=O)(=O)Nc3c(F)cccc3F)nc2n1	inactive	
CCOC(=O)COc1cc(-c2nn(C)c(OC(F)F)c2Cl)c(F)cc1Cl	inactive	
COP(=O)(NC(C)=O)SC (stereo not given)	inactive	
